TGFb SMAD3 inh: qHTS for Inhibitors of TGF-b. HepG2 CAGA-GFP TGF-b/SMAD3 reporter, GFP fluorescence, 18 h; TGF-beta stimulated, 500 pg/mL final. Potency, µM (series often up to 46.1 µM), actives largely listed as inhibitors. actives 1.2% (n = 410,000). AID 588855, 2011; note: nearly all actives have a fitted effect of over 65% in size
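GFP signal (ex488/em500-530) from TGF-beta-stimulated HEPG2 CAGA-GFP cells, 500 pg/mL final, 18 h at 37 degrees C in DMEM plus 1% FBS, normalized to unstimulated and DMSO-stimulated controls.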
mIDH1 inhibitor: qHTS for Inhibitors of mutant isocitrate dehydrogenase 1 (IDH1): qHTS. actives 0.093% (n = 390,000). Potency, µM (titrated, usually from 76.6 µM), usual class: inhibitors. Isocitrate dehydrogenase [NADP] cytoplasmic (Homo sapiens), O75874. IDH1-R132H enzyme, NADPH consumption, diaphorase/resazurin fluorescence; note: nearly all actives have a fitted effect of over 65% in size
Target sequence (O75874 whole entry R132H, stated change not applied): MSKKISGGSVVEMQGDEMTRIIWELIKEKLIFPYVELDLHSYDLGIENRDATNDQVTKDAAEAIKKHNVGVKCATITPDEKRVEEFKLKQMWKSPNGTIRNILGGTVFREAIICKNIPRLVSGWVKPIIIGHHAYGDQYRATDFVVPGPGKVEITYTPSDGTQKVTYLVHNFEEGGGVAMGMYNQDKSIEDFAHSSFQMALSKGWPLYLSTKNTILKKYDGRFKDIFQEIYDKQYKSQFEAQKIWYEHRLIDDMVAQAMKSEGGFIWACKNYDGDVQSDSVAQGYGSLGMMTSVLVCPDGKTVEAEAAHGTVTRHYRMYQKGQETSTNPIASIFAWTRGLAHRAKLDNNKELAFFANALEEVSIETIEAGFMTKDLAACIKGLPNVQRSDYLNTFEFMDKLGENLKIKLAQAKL
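IDH1-R132H (0.5 ug/mL dispensed) in pH 7.5 Tris buffer was preincubated 30 min with compound, then given a substrate mix of 0.016 mM NADPH and 2 mM alpha-KG for 80 min at room temperature; remaining NADPH was read by diaphorase/resazurin fluorescence.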
HepG2 tox: qHTS for Inhibitors of TGF-b: Cytotox Counterscreen. HepG2 CAGA-GFP viability, ATP luminescence, 18 h. Potency, µM (titrated, usually from 46.1 µM), usual class: cytotoxic. actives 0.76% (n = 410,000). AID 588856, 2011
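CellTiter-Glo luminescence gave cytotoxicity after 18 hours at 37 degrees C. The cells were HepG2 CAGA-GFP in 1% FBS DMEM, stimulated with 500 pg/mL TGF-beta after compound addition. %Activity was normalised to no-cell wells (complete cell-killing) and DMSO (no toxicity), and curves were fitted and classified.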
ATXN2 expr inh: Primary qHTS for Inhibitors of ATXN expression. AID 1745845, 2022. actives 0.72% (n = 360,000). Potency, µM (doses to about 57 µM), most hits filed as inhibitors. HEK-293 ATXN2-luciferase reporter, luminescence, 24 h; note: nearly all actives have a fitted effect of over 55% in size
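ATXN2-luciferase reporter cells (luciferase flanked by upstream and downstream ATXN2 gene portions) were treated 24 h at 37 °C with compounds at up to 57 uM. SteadyGlo luminescence gave expression; GF-AFC fluorescence gave viability.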
S2 tox: Viability Counterscreen for Primary qHTS for Inhibitors of ATXN expression; S2 cells (HEK-293 line with an ATXN2-luciferase reporter) viability, CellTiter-Fluor protease fluorescence, 24 h; Potency, µM (highest dose often 56.7 µM), hits mostly cytotoxic; actives 0.49% (n = 400,000); AID 651635, 2014; note: nearly all actives have a fitted effect of over 40% in size
LDHA block: qHTS assay for inhibitors of human lactate dehydrogenase | L-lactate dehydrogenase A chain (Homo sapiens), P00338 | actives 0.15% (n = 480,000) | purified LDHA, NADH/diaphorase-resazurin fluorescence; active compounds read low | activity change, % (values are at about 110 or 230 µM); in the data active = activity change below about -30%; inconclusive = mostly about -25% to -30%
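Enzyme activity of human lactate dehydrogenase 5 (2 nM; 0.06 mM NADH, 0.2 mM pyruvate, 5 min, RT) is measured via a resazurin/diaphorase fluorescence readout of residual NADH.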
Numbers stand for hits; . = inactive; ? = inconclusive; / = not tested or not shown. Rows were chosen to be rich in hits. Some 2.2% of all compounds tested hit in one or more screens of this group. Unless noted, calls come from the whole dose curve; as a rule, active = well fitted curve in the direction sought with a large enough effect; inconclusive = small, poorly fitted or top-dose-only effect, or another doubt; inactive = no such curve, though single readings can be large; an effect the other way counts as inactive or inconclusive.

SMILES	TGFb SMAD3 inh	mIDH1 inhibitor	HepG2 tox	ATXN2 expr inh	S2 tox	LDHA block
COc1cc(CNc2ccc3[nH]c(=O)[nH]c3c2)ccc1OCc1ccc(Cl)cc1	11µM	.	.	.	?	.
O=C(COC(=O)CNC(=O)c1ccccc1)Nc1ccc(S(=O)(=O)N2CCCC2)cc1	.	.	.	.	.	.
N#Cc1ccc(Nc2nc(-c3ccc(O)cc3O)cs2)cc1C(F)(F)F	?	?	.	25µM	22µM	.
COc1ccccc1-c1cc(NC(C)=O)c2ncc(-c3cccc(C(F)(F)F)c3)n2c1	?	/	16µM	.	?	.
CCOC(=O)c1ccc(N2C(=O)c3n[nH]c(-c4ccco4)c3C2c2ccc(F)cc2)cc1 (configuration not stated)	?	.	22µM	?	?	.
CC1CCCC(NC(=O)COC(=O)c2ccc([N+](=O)[O-])o2)C1C (configuration not stated)	.	.	3.2µM	.	.	.
C=C(C)C1CC=C(C)/C(=N/NC(=O)COc2ccccc2C)C1 (configuration not stated)	.	.	.	.	.	.
C(=C\c1nc(N2CCCCCC2)c2ccccc2n1)/c1ccccc1	.	.	.	?	?	.
Cc1ccc(CS(=O)(=O)c2ncc(Cl)c(C(=O)Nc3nc4ccc(F)cc4s3)n2)cc1	?	.	.	.	?	.
CC(=O)OCC1=C(C(=O)O)N2C(=O)C(NC(=O)Cc3ccccc3)C2SC1 (configuration not stated)	.	/	.	/	/	.
CC(C)C[C@H](CO)Nc1nc(Nc2cccc(Cl)c2)c2ncn(C(C)C)c2n1	?	.	.	?	22.4µM	.
CCN1CCN(Cc2ccc(NC(=O)c3cc(NC(=O)c4nccnc4N)cc(OC)c3)cc2C(F)(F)F)CC1	?	.	.	?	?	.
Cc1[nH]c(-c2ccc(F)cc2)cc1C(=O)N1CCN(c2ccc(Cl)cc2)CC1	?	.	.	14µM	?	.
O=C(/C=C/c1ccccc1)c1ccc2ccccc2c1	?	.	20µM	.	.	.
O=C(CCN1C(=O)c2ccccc2C1=O)Nc1ccccc1C(F)(F)F	.	.	.	/	.	.
COc1ccc(C(NC(=O)C2CCN(CCCOc3ccccc3)CC2)c2ccccn2)cc1 (configuration not stated)	.	/	.	.	.	.
CCN(CC)S(=O)(=O)c1cccc(C(=O)OCC(=O)Nc2ccc3c(c2)c2ccccc2n3CC)c1	.	.	.	.	.	.
COc1ccc2c(c1OC)CN1CCc3cc4c(cc3[C@@H]1[C@@H]2O)OCO4	.	.	.	.	.	.
NC(=S)N/N=C/c1cccc(O)c1O	.	.	.	.	.	.
CC12CCC(=O)C=C1CCC1C2CCC2(C)C(c3csc(N)n3)CCC12 (configuration not stated)	13µM	.	.	?	?	.
Cc1cc(C2=NNC(=Nc3ccccc3)SC2)c(C)n1CC1CCCO1 (configuration not stated)	/	/	/	/	/	-36
N#Cc1c(-c2ccco2)nc(SCC(=O)Nc2cccc(Cl)c2)[nH]c1=O	.	.	.	.	.	.
CCCCCCCCCCCCCCCCCCNC(=O)OC1CCN(C(=O)OC[C@H](COC(=O)N(Cc2cccc[n+]2CC)C(=O)c2ccccc2OC)OC)CC1	/	/	/	35µM	35µM	/
Cc1ccc(CC(=O)Nc2ncc([N+](=O)[O-])s2)cc1	.	.	.	/	?	.
NC(=S)N/N=C/c1ccc(-c2ccc(SC(F)F)cc2)o1	10µM	.	.	.	.	.
SMILES	TGFb SMAD3 inh	mIDH1 inhibitor	HepG2 tox	ATXN2 expr inh	S2 tox	LDHA block
NC(=O)C1CCN(c2nc(-c3ccc4occc(=O)c4c3)cs2)CC1	.	/	.	.	.	.
CC(=O)OC[C@@H]1CN(Cc2ccccc2)C[C@H](n2cnc3c(Nc4ccccc4)ncnc32)O1	.	/	16µM	.	.	.
CN(C)CCNC(=O)c1nc2c3c4c(sc3ncn2n1)CCCC4	/	/	/	/	/	.
O=C(CC1C=CCC1)NCCN1CCCCCC1 (configuration not stated)	/	/	/	/	/	.
CCC(=O)c1ccc2c(c1)N(CCCN(C)C)c1ccccc1S2	?	.	16µM	?	?	.
COCCCN=Cc1c(C)[nH]n(-c2ccc(Br)c(C)c2)c1=O	?	.	.	.	.	.
Cc1ccc(S(=O)(=O)c2nc(-c3ccccc3C)oc2N(C)C)cc1	/	/	/	/	/	.
COC(=O)c1ccc(NC(=O)c2nc(S(=O)(=O)Cc3cccc(C)c3)ncc2Cl)cc1	?	.	22µM	?	28µM	.
CCSc1ccc([C@@H]2[C@@H]3C(=O)N(CC)C(=O)[C@@H]3[C@]3(C(=O)OC)CCCCN23)cc1OC	?	.	.	.	.	.
CCN(CC)CC(=O)Nc1cc(N(C)C)nc2ccccc12	.	.	.	.	.	-33
O=C(NCCN1CCOCC1)C1CCN(S(=O)(=O)N2CCCC2)CC1	.	.	.	/	?	.
CCN(C[C@H]1N[C@@](CC)(C(=O)OC)[C@H]2C(=O)N(Cc3ccccc3)C(=O)[C@@H]12)C(=O)c1ccc(C(C)(C)C)cc1	?	.	.	?	16µM	.
CC(C)OCCCNC(=O)CSc1c2c(nc3ccc(Cl)cc13)CCCC2	11µM	.	.	/	/	.
CCOc1ccccc1C(=O)Nc1ccc2nc3c(c(Nc4ccc(OC)c(OC)c4)c2c1)CCCC3	?	.	10µM	/	/	.
CCCCCn1nc(C(=O)Nc2nc(-c3ccccn3)cs2)c2ccccc2c1=O	/	/	/	/	/	.
COC1=CC(=O)C=C(OC)C1=O	?	.	.	5.62µM	?	.
COc1cc2cc(/C=C/C(=O)c3ccco3)c(Cl)nc2cc1OC	?	.	13µM	.	.	.
Cc1cc(O)c(C(=O)Nc2cccc(Cl)c2)c(=O)n1C	.	.	.	/	.	.
Cc1ccc(S(=O)(=O)CCc2nnc(NC(=O)c3ccccn3)s2)cc1	?	.	.	.	.	.
CCN1CCC(N(Cc2ccc3c(c2)OCO3)C(=O)Nc2cc(Cl)ccc2C(=O)OC)CC1	?	.	.	25µM	16µM	.
S=C1NC[C@H](CC2CCCCC2)N1CC1CCCCC1	?	.	.	32µM	18µM	.
COCCNc1nc(NCCNC(C)=O)c2sc(-c3ccccc3)cc2n1	.	/	.	.	.	.
CCCN(CCC)CCNC(=O)c1cc(-c2ccc(Br)s2)nc2ccccc12	.	.	.	.	32µM	.

Bioassay records: PubChem, National Center for Advancing Translational Sciences (NCATS)
